Laboratory results: PubChem BioAssay (EPA / NIEHS)
Calls of active or inactive are those of the source. How the source made its calls: active means hit-call score of the fitted dose curve at least 0.9, where 1 is the maximum; inactive means score below 0.9.

Tests used:
[1] = ATG_CRE_CIS: Attagene CIS-FACTORIAL HepG2 Assay for human cAMP Responsive Element (CRE) binding protein 3 (AID 2282926); settings: HepG2 CRE cis-reporter, Attagene multiplexed mRNA; actives raise or lower the signal
In short: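 Cells carrying cis-regulated reporter constructs respond through their own endogenous factors. After 24 h treatment, RNA is reverse-transcribed, amplified, labelled and sized by capillary electrophoresis; up- and down-regulation are both scored against vehicle.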

[2] = molecular target: CCAAT/enhancer-binding protein beta (Homo sapiens) (UniProt P17676); assay: ATG_C_EBP_CIS: Attagene CIS-FACTORIAL HepG2 Assay for human CCAAT/Enhancer Binding Protein (C/EBP) beta (AID 2282927); settings: HepG2 Attagene cis-factorial transcription factor reporter; actives raise or lower the signal
Sequence of CCAAT/enhancer-binding protein beta (Homo sapiens) (P17676 whole entry, looked up): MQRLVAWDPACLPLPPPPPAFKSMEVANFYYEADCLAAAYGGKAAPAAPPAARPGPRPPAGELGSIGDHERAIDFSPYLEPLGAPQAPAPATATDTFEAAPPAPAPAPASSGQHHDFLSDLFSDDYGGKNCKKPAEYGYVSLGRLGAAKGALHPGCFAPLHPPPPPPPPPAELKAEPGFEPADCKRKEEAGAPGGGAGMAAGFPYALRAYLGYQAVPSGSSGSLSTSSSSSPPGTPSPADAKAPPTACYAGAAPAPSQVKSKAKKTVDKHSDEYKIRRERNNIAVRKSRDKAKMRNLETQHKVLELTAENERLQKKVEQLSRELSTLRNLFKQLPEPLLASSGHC
In short: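 Endogenous transcription factor activity in human liver HepG2 cells is inferred from induction of a CEBPB-linked reporter mRNA. Exposure lasts 24 h; activity is fitted in both directions relative to DMSO.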

[3] = ATG_CMV_CIS: Attagene CIS-FACTORIAL HepG2 Assay for human CMV (Internal Marker) (AID 2282928); settings: HepG2 CMV promoter reporter, transcription factor profiling; actives raise or lower the signal;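 further: endpoint acts as a background internal control marker rather than a target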
In short: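 Reporter transcripts from transfected HepG2 cells are isolated after 24 h of chemical dosing, reverse-transcribed and amplified. Fragments labeled with 6-FAM are cut with HpaI and quantified by capillary electrophoresis; DMSO defines baseline.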

[4] = molecular target: Aryl hydrocarbon receptor (Homo sapiens) (UniProt P35869); assay: ATG_Ahr_CIS: Attagene CIS-FACTORIAL HepG2 Assay for human Aryl Hydrocarbon Receptor (Ahr) (AID 2282930); settings: HepG2 AhR cis-factorial reporter transcription; actives raise or lower the signal
Sequence of Aryl hydrocarbon receptor (Homo sapiens) (P35869 whole entry, looked up): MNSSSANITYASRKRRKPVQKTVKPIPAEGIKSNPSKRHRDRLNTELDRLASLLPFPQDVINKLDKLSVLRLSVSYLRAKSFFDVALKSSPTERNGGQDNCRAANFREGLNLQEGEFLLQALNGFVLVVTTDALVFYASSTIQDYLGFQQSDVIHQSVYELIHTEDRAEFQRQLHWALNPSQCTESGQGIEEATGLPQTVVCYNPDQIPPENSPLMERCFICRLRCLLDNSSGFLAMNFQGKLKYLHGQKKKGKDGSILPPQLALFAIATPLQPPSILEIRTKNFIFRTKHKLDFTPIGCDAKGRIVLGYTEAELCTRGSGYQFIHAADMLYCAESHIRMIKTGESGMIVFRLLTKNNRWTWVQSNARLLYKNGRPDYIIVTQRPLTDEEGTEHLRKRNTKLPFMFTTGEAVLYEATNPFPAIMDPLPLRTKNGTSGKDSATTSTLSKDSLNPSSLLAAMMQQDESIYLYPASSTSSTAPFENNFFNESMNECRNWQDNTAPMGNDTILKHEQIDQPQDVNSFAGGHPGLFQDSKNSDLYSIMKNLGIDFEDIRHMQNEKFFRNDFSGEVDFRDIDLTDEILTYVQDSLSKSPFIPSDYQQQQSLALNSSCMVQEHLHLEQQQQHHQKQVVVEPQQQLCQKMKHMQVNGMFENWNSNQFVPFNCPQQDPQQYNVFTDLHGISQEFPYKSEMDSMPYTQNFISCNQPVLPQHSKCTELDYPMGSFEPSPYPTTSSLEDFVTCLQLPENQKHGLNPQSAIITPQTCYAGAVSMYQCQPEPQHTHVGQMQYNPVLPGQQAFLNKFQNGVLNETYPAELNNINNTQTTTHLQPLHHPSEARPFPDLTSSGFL
In short: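 Transient MRTU transfection of HepG2 → 24 h compound exposure → total RNA, oligo(dT) RT → PCR, 6-FAM extension, HpaI cut → CE fluorescence. DMSO = baseline; bidirectional curve fit.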

[5] = ATG_AP_1_CIS: Attagene CIS-FACTORIAL HepG2 Assay for human Activator Protein 1 (AP-1) (AID 2282931); settings: HepG2 Attagene cis-factorial AP-1 reporter mRNA; actives raise or lower the signal
In short: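 Bidirectional concentration-response fitting against DMSO controls. Underlying signal: reporter mRNA from cis-promoter constructs in transiently transfected HepG2, measured after 24 h by RT-PCR and capillary electrophoresis.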

[6] = ATG_AP_2_CIS: Attagene CIS-FACTORIAL HepG2 Assay for human Activator Protein 2 (AP-2) (AID 2282932); settings: HepG2 AP-2 cis-reporter, Attagene transcription factor profiling; actives raise or lower the signal
In short: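 Transiently transfected HepG2 cells are exposed to chemical for 24 h. Reporter transcripts are then measured as fluorescence following RT-PCR and capillary separation, and gain- or loss-of-signal is fitted relative to DMSO.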

[7] = ATG_BRE_CIS: Attagene CIS-FACTORIAL HepG2 Assay for human Bone Morphogenetic Protein (BMP) Response Element (BRE) (AID 2282933); settings: HepG2 BMP response element reporter, Attagene transcription factor profiling; actives raise or lower the signal
In short: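 Endogenous transcription factor activity read in transiently transfected HepG2 cells after 24 h chemical exposure. Bidirectional curve fitting against DMSO; readout is reporter transcript level by RT-PCR with capillary electrophoresis of labelled products.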

[8] = molecular target: Retinoic acid receptor alpha (Homo sapiens) (UniProt P10276); assay: ATG_DR5_RAR_CIS: Attagene CIS-FACTORIAL HepG2 Assay for human Retinoic Acid Receptor Alpha (RARE), DR5 submotif (AID 2282934); settings: HepG2 Attagene cis-factorial RARE DR5 reporter, mRNA; actives raise or lower the signal
Sequence of Retinoic acid receptor alpha (Homo sapiens) (P10276 whole entry, looked up): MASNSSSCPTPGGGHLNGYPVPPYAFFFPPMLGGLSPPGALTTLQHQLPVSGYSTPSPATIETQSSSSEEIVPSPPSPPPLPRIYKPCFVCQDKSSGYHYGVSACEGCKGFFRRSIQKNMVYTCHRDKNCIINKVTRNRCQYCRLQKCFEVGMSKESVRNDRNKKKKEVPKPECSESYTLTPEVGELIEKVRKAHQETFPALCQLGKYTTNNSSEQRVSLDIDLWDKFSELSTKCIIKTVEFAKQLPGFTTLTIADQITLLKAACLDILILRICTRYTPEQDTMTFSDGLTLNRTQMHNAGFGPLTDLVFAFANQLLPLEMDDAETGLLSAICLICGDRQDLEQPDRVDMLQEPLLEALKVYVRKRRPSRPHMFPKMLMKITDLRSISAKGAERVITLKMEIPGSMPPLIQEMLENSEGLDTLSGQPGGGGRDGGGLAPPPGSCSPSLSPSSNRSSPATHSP
In short: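 Transient MRTU transfection of HepG2; 24 h compound treatment; TriZol RNA, oligo(dT) RT, PCR, FAM labelling, capillary electrophoresis. Bidirectional fit vs DMSO. Endogenous TF activity at DR5 RARE.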

[9] = molecular target: Transcription factor E2F1 (Homo sapiens) (UniProt Q01094); assay: ATG_E2F_CIS: Attagene CIS-FACTORIAL HepG2 Assay for human E2F Transcription Factor 1 (AID 2282935); settings: HepG2 Attagene cis-reporter, E2F reporter RNA transcripts; actives raise or lower the signal
Sequence of Transcription factor E2F1 (Homo sapiens) (Q01094 whole entry, looked up): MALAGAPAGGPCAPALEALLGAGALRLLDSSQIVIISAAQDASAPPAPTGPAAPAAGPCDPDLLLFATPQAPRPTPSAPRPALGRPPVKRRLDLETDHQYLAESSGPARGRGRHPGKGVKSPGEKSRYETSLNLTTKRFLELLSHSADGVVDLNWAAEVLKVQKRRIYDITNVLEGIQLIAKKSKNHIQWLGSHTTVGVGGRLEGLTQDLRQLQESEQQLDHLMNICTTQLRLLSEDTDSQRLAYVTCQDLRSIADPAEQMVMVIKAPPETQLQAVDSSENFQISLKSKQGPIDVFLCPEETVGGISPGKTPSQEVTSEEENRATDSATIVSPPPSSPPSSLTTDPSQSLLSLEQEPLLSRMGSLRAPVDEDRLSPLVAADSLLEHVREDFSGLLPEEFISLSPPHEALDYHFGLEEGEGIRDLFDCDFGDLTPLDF
In short: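 Fluorescent RT-PCR products, digested with HpaI for 2 h at 37 C, are separated by capillary electrophoresis. Source RNA comes from transfected HepG2 cultures treated for 24 h.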

[10] = ATG_E_Box_CIS: Attagene CIS-FACTORIAL HepG2 Assay for human Enhancer Box (E-box) (AID 2282936); settings: HepG2 E-box cis-reporter transcription, actives raise or lower the signal
In short: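 Fluorescent reporter fragments separated by capillary electrophoresis gave the signal; mRNA came from HepG2 cells transfected with cis-element reporters and treated 24 h. Curves fitted bidirectionally relative to DMSO controls.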

[11] = ATG_M_61_CIS: Attagene CIS-FACTORIAL HepG2 Assay for M61 Transcription Factor (Internal Marker) (AID 2282937); settings: HepG2 Attagene CIS-FACTORIAL M61 internal marker reporter; actives raise or lower the signal
In short: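 Fluorescence from labelled cDNA fragments, separated by capillary electrophoresis, quantifies reporter induction. HepG2 cells bearing transiently transfected cis-promoter MRTUs were incubated with test chemical for 24 h; DMSO defined baseline for gain/loss fitting.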

[12] = ATG_EGR_CIS: Attagene CIS-FACTORIAL HepG2 Assay for human Early Growth Response 1 (EGR1) (AID 2282938); settings: HepG2 Attagene CIS-FACTORIAL EGR reporter mRNA; actives raise or lower the signal
In short: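 Cell-based multiplex transcription assay: HepG2 carrying transfected cis-element reporter units, 24 h chemical treatment. Fluorescence from capillary electrophoresis of RT-PCR products gives mRNA levels; fitting is bidirectional relative to DMSO.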

[13] = ATG_M_19_CIS: Attagene CIS-FACTORIAL HepG2 Assay for M19 Transcription Factor (Internal Marker) (AID 2282939); settings: HepG2 Attagene CIS-FACTORIAL M19 internal marker reporter; actives raise or lower the signal
In short: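 Internal marker readout, fitted in both directions against DMSO, from HepG2 cells carrying transfected cis-element reporter constructs; RT-PCR and capillary electrophoresis of reporter mRNA after 24 h exposure.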

[14] = ATG_Ets_CIS: Attagene CIS-FACTORIAL HepG2 Assay for human Erythroblast Transformation Specific (ETS) (AID 2282941); settings: HepG2 ETS cis-reporter transcription, actives raise or lower the signal
In short: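 Bidirectional fit versus DMSO of reporter mRNA signal, detected by RT-PCR and capillary electrophoresis in HepG2 cells transiently transfected with cis-element reporters and dosed 24 h.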

[15] = molecular target: Hepatocyte nuclear factor 3-beta (Homo sapiens) (UniProt Q9Y261); assay: ATG_FoxA2_CIS: Attagene CIS-FACTORIAL HepG2 Assay for human Forkhead box A2 (FOXA2) (AID 2282942); settings: HepG2 cis-reporter transcription factor activity, 24 h; actives raise or lower the signal
Sequence of Hepatocyte nuclear factor 3-beta (Homo sapiens) (Q9Y261 whole entry, looked up): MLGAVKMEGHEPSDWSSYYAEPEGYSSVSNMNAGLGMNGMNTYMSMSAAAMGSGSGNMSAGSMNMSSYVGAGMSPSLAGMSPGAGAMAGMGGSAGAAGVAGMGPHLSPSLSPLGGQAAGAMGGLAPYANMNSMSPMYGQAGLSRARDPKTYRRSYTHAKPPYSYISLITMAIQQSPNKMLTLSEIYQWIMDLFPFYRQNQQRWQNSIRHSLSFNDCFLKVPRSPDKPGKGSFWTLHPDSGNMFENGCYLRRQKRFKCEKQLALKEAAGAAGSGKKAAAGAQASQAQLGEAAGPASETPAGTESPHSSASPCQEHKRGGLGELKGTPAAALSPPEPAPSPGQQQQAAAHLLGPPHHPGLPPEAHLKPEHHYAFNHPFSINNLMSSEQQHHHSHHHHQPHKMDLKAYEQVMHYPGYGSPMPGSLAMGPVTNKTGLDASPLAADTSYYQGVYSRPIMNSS
In short: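 In transiently transfected human HepG2 cells, promoter-driven reporter mRNA levels after 24 h chemical exposure are determined via RT-PCR with capillary electrophoresis. DMSO serves as baseline for bidirectional fitting.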

[16] = ATG_FoxO_CIS: Attagene CIS-FACTORIAL HepG2 Assay for human Forkhead box O (FoxO) (AID 2282943); settings: HepG2 Attagene cis-reporter, FoxO element, mRNA; actives raise or lower the signal
In short: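 HepG2, transient MRTU transfection (cis element, endogenous TFs). Dose 24 h. TriZol RNA → oligo(dT) RT → PCR → 6-FAM primer extension → HpaI cut → CE. Gain/loss vs DMSO.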

[17] = ATG_GLI_CIS: Attagene CIS-FACTORIAL HepG2 Assay for human Zinc Finger Protein GLI1 (AID 2282945); settings: HepG2, Attagene cis-factorial reporter mRNA, GLI element; actives raise or lower the signal
In short: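 Bidirectional curve fits relative to DMSO, using reporter mRNA levels from RT-PCR plus capillary electrophoresis. Cells were HepG2 transiently carrying cis-regulated reporter constructs, harvested 24 h after dosing.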

[18] = ATG_GATA_CIS: Attagene CIS-FACTORIAL HepG2 Assay for human GATA Binding Protein (AID 2282944); settings: HepG2 GATA cis-element reporter, Attagene multiplex mRNA; actives raise or lower the signal
In short: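 Reporter transcripts from a GATA cis-regulated unit, among multiplexed reporters in transfected HepG2 cells, were measured by RT-PCR with capillary electrophoresis after 24 h dosing. Induction or loss scored relative to DMSO.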

[19] = ATG_ERE_CIS: Attagene CIS-FACTORIAL HepG2 Assay for Estrogen Response Element (ERE) (AID 2282940); settings: HepG2 ERE cis-reporter, Attagene RNA transcript; actives raise or lower the signal
In short: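 After 24 h compound treatment, RNA from transfected HepG2 cells was reverse-transcribed, reporter cDNA PCR-amplified, FAM-labelled, HpaI-cut and resolved by capillary electrophoresis. ERE-driven cis reporter transcripts reflect endogenous factors; gain or loss scored against DMSO.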

[20] = ATG_DR4_LXR_CIS: Attagene CIS-FACTORIAL HepG2 Assay for human Liver X Receptor (LXR), DR4 submotif (AID 2282929); settings: HepG2 Attagene DR4 cis-reporter, mRNA transcription; actives raise or lower the signal
In short: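 Measures endogenous transcription factor activity via a DR4-driven reporter transcript in human HepG2 cells. Compounds incubated 24 h; mRNA quantified by RT-PCR and capillary electrophoresis, analysed as gain or loss of signal versus DMSO.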

Measured: AC50

CC(C)C[C@H](NC(=O)OCC1c2ccccc2-c2ccccc21)C(=O)O
not listed: [18] | [19] | [20]
inactive: all other assays above

O=C(c1ccccc1)C(O)c1ccccc1 (centres undefined)
not listed: [19] | [20]
inactive: all other assays above

Cc1cccc(Nc2ccccc2)c1
active: [5] 139 µM | [12] 73.8 µM | [14] 154 µM
not listed: [10] | [19] | [20]
inactive: all other assays above

ClC(c1ccccc1)(c1ccccc1)c1ccccc1
not listed: [11] | [19] | [20]
inactive: all other assays above

O=C(O)c1cccnc1C(=O)O
not listed: [8] | [11] | [20]
inactive: all other assays above

C=C(C)[C@H]1CC=C(C)C(=O)C1
not listed: [8] | [19] | [20]
inactive: all other assays above

CCOC(=O)C(C#N)=C(c1ccccc1)c1ccccc1
active: [1] 63 µM | [5] 178 µM | [7] 125 µM | [12] 20 µM
not listed: [9] | [14] | [19] | [20]
inactive: all other assays above

COc1ccc(N)c([N+](=O)[O-])c1
not listed: [19] | [20]
inactive: all other assays above

CCCCC(CC)COC(C)=O (centres undefined)
not listed: [4] | [9] | [18] | [19] | [20]
inactive: all other assays above

Oc1ccc2cc(SSc3ccc4cc(O)ccc4c3)ccc2c1
active: [1] 62 µM | [2] 131 µM | [3] 26 µM | [5] 100 µM | [7] 57 µM | [12] 27.7 µM
not listed: [8] | [9] | [11] | [19] | [20]
inactive: all other assays above

O=C(O)CCCCCCCCC(=O)O
not listed: [4] | [9] | [19] | [20]
inactive: all other assays above

CCC1(C)NC(=O)NC1=O (centres undefined)
not listed: [19] | [20]
inactive: all other assays above

NC1CCCCC1N (centres undefined)
not listed: [8] | [9] | [11] | [19] | [20]
inactive: all other assays above

CCOc1ccc(NC(=O)CC(C)=O)cc1
not listed: [10] | [11] | [19] | [20]
inactive: all other assays above

O=Cc1ccccc1S(=O)(=O)O
not listed: [1] | [9] | [19]
inactive: all other assays above
